The values below come from PubChem BioAssay.

Assay [1] in a line: Her2 expression decrease, cell viability multiplex – SKBR3 breast tumor cells, AlphaScreen, ATP viability, primary screen (AID 461;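 active means Her2 level under about 52% in both replicate screens, with viability over 70% of control, limit read from the data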;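 on Her2 level: lower value means less Her2 protein in the cells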;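 on viability: percent of carrier control wells set as 100% viability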). The note with it: SKBR3 Her2 protein level, 18-24 h, measured here: SKBR3 viability, ATP luminescence, at 10 µM. Background: Alpha assays give light when donor and acceptor beads are brought close together.
For assay [2], the target named is Receptor tyrosine-protein kinase erbB-2 (Homo sapiens) (UniProt P04626). Described as above. As to conditions: 18-24 h, at 10 µM, stronger effect = lower value.
Assay [3] is described as follows: reduced viability of SK-BR-3 breast cancer cells – cell-based, 24 h, human, pilot screen (AID 572;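 active means viability at or below 10% of carrier control in both of two separate runs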;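 further: compound exposure lasted between 18 and 24 h rather than exactly 24 h; 100% = carrier-treated control wells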). As to conditions: SK-BR-3 viability, CellTiter-Glo luminescence, at 10 µM, stronger effect = lower value. Background: ATP-based viability assays read luminescence as a measure of living cells.
The nature of assay [4]: HUVEC growth inhibition – cell-based, human, primary screen (AID 575;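 active means viability at or below 30% in both replicate assays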;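 further: 100% = median of untreated cell wells with 0.1% DMSO on each plate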). As to conditions: HUVEC proliferation, CellTiter-Glo luminescence, 72 h; at 10 µM; stronger effect = lower value.
A short description of assay [5]: H69AR cell proliferation blockers – human, duplicate replicates, primary screen (AID 580;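 active means viability at or under a set limit in both replicates, limit being median viability minus 3 SD, cut at about 48% in these data, passing the limit was not always enough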;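 further: 100% = mean luminescence of untreated wells and 0% = no signal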). The note with it: H69AR lung tumor cells viability, ATP luminescence, 72 h; at 10 µM; stronger effect = lower value.
Assay [6] in a line: MRP1 drug-resistance reversers in H69AR cells – cell-based, doxorubicin co-treatment, pilot screen (AID 601;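 active means viability loss from added drug above about 55%, and viability with drug at most 40%, in both replicates, limit read from the data, passing the limit was not always enough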). The note with it: CellTiter-Glo, 72 h, at 10 µM; for differential viability (reversal): stronger effect = higher value.
Assay [7] is described as follows: yeast transport mutant growth inhibition pilot in 384-well plates, post-Golgi transport modulator project (AID 636; in the data active means inhibition above about 31%). The note with it: absorbance 615 nm, about 18 h, stronger effect = higher value.
Assay [8] in a line: growth suppression of yeast trafficking mutant, preliminary HTS, modulators of trafficking downstream of Golgi apparatus project, 1536-format plate, OD 615 nm (AID 637; in the data active means inhibition above about 30%). As to conditions: yeast transport mutant growth, absorbance 615 nm, 18 h; stronger effect = higher value.
Assay [9] in a line: S. cerevisiae growth inhibition in permissive medium (OD615), pilot counter-assay for S. cerevisiae lifespan shortening project, permissive growth control (AID 705). As to conditions: OD615, 24 h, at 10 µM, stronger effect = higher value.
The nature of assay [10]: S. cerevisiae growth inhibition in restrictive medium, OD615, pilot screen, restrictive growth control, yeast lifespan reduction project (AID 706;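 active means growth inhibition above a set limit, 3 SD over mean compound inhibition, in both replicates, cut at about 43% in these data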;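 further: modified DeaD lifespan yeast strain shifted to restrictive glucose medium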). The note with it: OD615, 48 h, at 10 µM, stronger effect = higher value.
Assay [11] is described as follows: doxorubicin toxicity protection in MRP-1 cells – H69AR cells, CellTiter-Glo, duplicate, MRP-1 activator project, pilot screen (AID 807;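 active means viability increase at or above a cutoff of the median across tested compounds plus 3 SD, cut at about 8.5% in these data, passing the limit was not always enough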;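 further: compound pretreatment 18-22 h then 72 h combined with doxorubicin; 0% = doxorubicin alone and 100% = vehicle without doxorubicin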). As to conditions: H69AR viability with doxorubicin, CellTiter-Glo luminescence; at 10 µM; stronger effect = higher value.
A short description of assay [12]: viability of HCT116 without oncogenic beta-catenin – human colon tumor cells, pilot screen (AID 823;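 active means cell viability at or below a set limit in both duplicate runs, the limit being the all-compound median minus 4 SD, cut at about 23% in these data, passing the limit was not always enough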;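 further: 0% = wells killed by 20 µM Hyamine and 100% = untreated DMSO cell wells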). As to conditions: HCT116 beta-catenin knockout viability, CellTiter-Glo, 60 h; at 10 µM; stronger effect = lower value.
Assay [13] in a line: viability of PTEN-null HCT116 cells – cell-based, HCT116 clonal line, CellTiter-Glo, pilot screen (AID 824;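 active means viability at or below 27.92% in each of two runs, the all-compound median minus 4 SD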;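 further: 0% = 20 µM Hyamine control and 100% = vehicle cell control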). As to conditions: HCT116 PTEN-deleted viability, 60 h, at 10 µM, stronger effect = lower value.
Assay [14] in a line: RAM pathway blockade in budding yeast – dse1pr::URA3 reporter, 5-FOA selection, pilot screen (AID 869;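 active means inhibition over a set limit, the all-compound mean plus 3 SD, in both replicate runs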;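 further: 0% = DMSO wells with no growth and 100% = 10 µM 1-NA-PP1 with full growth; RAM network block rescues cells from 5-FOA so hits raise OD615 growth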). The note with it: S. cerevisiae dse1pr::URA3 5-FOA growth, OD615, 2 d; at 10 µM; stronger effect = higher value; strain carries analog-sensitive mutant Cbk1 kinase.
Assay [15] in a line: RAM signaling pathway blockade in yeast – S. cerevisiae, Pdr1DBD-CYC8 efflux-inhibited sensitized strain, primary screen (AID 1298;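 active means RAM network inhibition above 8.4% in each of two replicates, 3 SD over the compound average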;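 further: 0% = DMSO untreated cells without growth and 100% = 10 µM 1-NA-PP1 full growth; higher means more yeast growth rescued from 5-FOA killing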). As to conditions: S. cerevisiae cbk1-as DSE1-URA3 strain, 5-FOA growth OD615, 2 d; at 50 µM; stronger effect = higher value.
[16] abbreviates: H69AR cells + 2 uM doxorubicin, measured here: viability with 2 uM doxorubicin, stronger effect = lower value.
Where [17] appears, read: H69AR cells, compound alone cytotoxicity.

One may read the viability as a read-out of living cells in per cent, often relative to untreated cells. In general, inhibition refers to the relative decrease from the control value, in per cent.

Results filed as inconclusive are left out. The source made the active and inactive calls.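 How the source made its calls, unless noted: active means growth inhibition above 25% in both replicates, a cutoff set 3 SD above the mean; inconclusive means above 25% in only one replicate; inactive means the rest.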

Sequence of Receptor tyrosine-protein kinase erbB-2 (Homo sapiens) (P04626 whole entry, looked up): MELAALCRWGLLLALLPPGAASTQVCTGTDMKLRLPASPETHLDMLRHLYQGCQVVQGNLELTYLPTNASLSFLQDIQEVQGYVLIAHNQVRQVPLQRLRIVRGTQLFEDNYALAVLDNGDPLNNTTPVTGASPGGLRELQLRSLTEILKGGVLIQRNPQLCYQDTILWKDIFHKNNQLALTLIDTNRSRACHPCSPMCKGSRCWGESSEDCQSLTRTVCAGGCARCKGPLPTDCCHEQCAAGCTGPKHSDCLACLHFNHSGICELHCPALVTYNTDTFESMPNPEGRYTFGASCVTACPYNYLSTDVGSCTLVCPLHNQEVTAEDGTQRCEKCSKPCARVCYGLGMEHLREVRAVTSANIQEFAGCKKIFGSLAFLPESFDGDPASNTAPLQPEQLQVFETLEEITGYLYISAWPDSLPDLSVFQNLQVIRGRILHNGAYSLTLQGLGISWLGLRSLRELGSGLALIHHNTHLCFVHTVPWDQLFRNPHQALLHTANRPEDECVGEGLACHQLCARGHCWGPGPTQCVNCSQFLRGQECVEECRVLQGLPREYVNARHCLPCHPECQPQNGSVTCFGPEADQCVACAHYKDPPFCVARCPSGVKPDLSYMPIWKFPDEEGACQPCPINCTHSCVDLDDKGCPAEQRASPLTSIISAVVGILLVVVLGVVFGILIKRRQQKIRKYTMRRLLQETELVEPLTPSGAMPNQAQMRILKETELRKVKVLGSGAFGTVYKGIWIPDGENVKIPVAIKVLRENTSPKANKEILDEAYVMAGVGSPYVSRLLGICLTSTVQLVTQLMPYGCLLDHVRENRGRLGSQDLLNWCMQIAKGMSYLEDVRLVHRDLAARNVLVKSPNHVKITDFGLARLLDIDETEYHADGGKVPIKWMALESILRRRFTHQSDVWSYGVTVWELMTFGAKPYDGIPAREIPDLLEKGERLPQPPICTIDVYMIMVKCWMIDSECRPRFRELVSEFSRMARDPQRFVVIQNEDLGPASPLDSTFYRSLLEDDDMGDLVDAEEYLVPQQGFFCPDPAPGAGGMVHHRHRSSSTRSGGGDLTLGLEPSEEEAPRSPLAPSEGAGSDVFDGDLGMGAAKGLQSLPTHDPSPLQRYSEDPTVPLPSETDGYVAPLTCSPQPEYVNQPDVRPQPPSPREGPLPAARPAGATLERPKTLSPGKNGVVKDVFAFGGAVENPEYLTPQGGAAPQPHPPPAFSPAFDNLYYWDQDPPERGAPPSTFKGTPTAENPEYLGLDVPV

In the case of `CCCC(=O)Nc1nc2ccc(S(N)(=O)=O)cc2s1`, the viability was 88% in assay [1]; 88% (inactive) in [3]; 90% (inactive) in [4]; 106% (inactive) in assay [5]; 71.4% in [6] (setting [16]); 106% in assay [6] (setting [17]). For the same compound, the viability is 99.4% (inactive) in assay [12] and 90.5% (inactive) in [13]. In assay [2], the Her2 level is 98% (inactive). Further, the differential viability (reversal) in assay [6] (H69AR cells + 2 uM doxorubicin) is 34.3% (inactive). For the same compound, the figures for the inhibition in [7], in [8] and in assay [14] were -3.33% (inactive), 6.33% (inactive) and 0.465% (inactive), respectively. Besides, the growth inhibition was -4% (inactive) in [9] and -0.595% (inactive) in assay [10]. Also, in assay [11], the viability increase is -1.78% (inactive). Besides, in assay [15], the RAM network inhibition was -0.2% (inactive).
As to `CCOC(=O)N1CCC(NC(=O)CN2C(=O)CCSc3ccccc32)CC1`, the viability in assay [1] was 96.5%; in assay [3] it was 96.5% (inactive); in [4], 87.5% (inactive); in assay [5], 93.1% (inactive); in assay [6] (setting [16]), 96.6%; in assay [6] (setting [17]), 93.1%. The values for the viability in assay [12] and in assay [13] were 106% (inactive) and 101% (inactive), respectively. Besides, in assay [2], the Her2 level is 97.5% (inactive). In assay [6] (H69AR cells + 2 uM doxorubicin), the differential viability (reversal) was -3.45% (inactive). For the same compound, the inhibition is -1.87% (inactive) in assay [7], -1.15% (inactive) in assay [8] and 2.65% (inactive) in assay [14]. Moreover, the figures for the growth inhibition in assay [9] and in assay [10] were 5.44% (inactive) and -4.73% (inactive), respectively. Moreover, the viability increase in assay [11] is 1.02% (inactive). Besides, the RAM network inhibition in assay [15] is -0.42% (inactive).
On to `Cc1ccccc1Cn1cc(/C=N/n2cnnc2)c2ccccc21`, for which the viability in assay [1] was 100%; in [3], 100% (inactive); in assay [4], 68.7% (inactive); in assay [5] it was 95.4% (inactive); in assay [6] (setting [16]) it was 82%; in assay [6] (setting [17]), 95.4%. Moreover, the viability in assay [12] was 67.8% (inactive); in assay [13] it was 61.6% (inactive). Further, in assay [2], the Her2 level was 99.5% (inactive). For the same compound, the differential viability (reversal) in assay [6] (H69AR cells + 2 uM doxorubicin) was 13.3% (inactive). The inhibition in [7] was -2.6% (inactive); in assay [8], 4.83% (inactive); in assay [14], 1% (inactive). The figures for the growth inhibition in assay [9] and in assay [10] were 7.88% (inactive) and 23.3% (inactive), respectively. For the same compound, the viability increase in assay [11] was -4.78% (inactive). Further, the RAM network inhibition in [15] was -0.25% (inactive).
For `CC1=C(C(N)=O)C(c2ccncc2)n2nc(-c3ccccc3Cl)nc2N1` (stereo not given), the viability is 96% in assay [1]; 96% (inactive) in [3]; 90.1% (inactive) in [4]; 100% (inactive) in assay [5]; 86.9% in [6] (setting [16]); 100% in assay [6] (setting [17]). The viability is 94% (inactive) in [12] and 98.8% (inactive) in assay [13]. In addition, the Her2 level in assay [2] was 96.5% (inactive). Moreover, the differential viability (reversal) in [6] (H69AR cells + 2 uM doxorubicin) was 13.3% (inactive). The values for the inhibition in assay [7], in assay [8] and in assay [14] were 0.53% (inactive), -3.11% (inactive) and 1.56% (inactive), respectively. Further, the growth inhibition is -8.2% (inactive) in assay [9] and 6.52% (inactive) in assay [10]. The viability increase in [11] is -0.22% (inactive). Further, the RAM network inhibition in assay [15] is -0.11% (inactive).
As for `CCOC(=O)N1CCC(N2C(=O)c3ccccc3C2Nc2cc(Cl)c(OC)cc2OC)CC1` (stereo not given), the viability in [1] is 92.5%; in assay [3] it was 92.5% (inactive); in assay [4] it was 91.6% (inactive); in [5], 78.2% (inactive); in assay [6] (setting [16]), 64.2%; in [6] (setting [17]), 78.2%. Further, the viability in assay [12] is 77.8% (inactive); in assay [13] it was 76% (inactive). Besides, the Her2 level in assay [2] was 114% (inactive). The differential viability (reversal) in [6] (H69AR cells + 2 uM doxorubicin) is 14% (inactive). The inhibition was -4.8% (inactive) in assay [7], 0.83% (inactive) in assay [8] and 0.285% (inactive) in assay [14]. In addition, the results for the growth inhibition in assay [9] and in assay [10] were 3.33% (inactive) and 4.05% (inactive), respectively. For the same compound, the viability increase in assay [11] is -4.45% (inactive). In addition, in assay [15], the RAM network inhibition was 3.54% (inactive).
